M18AAP inhibitor: blocks P. falciparum M18 aspartyl aminopeptidase | 290,000 tested, 1.2% active | inhibition, % at 7.35 µM | AID 1822 | recombinant PfM18AAP, H-Glu-NHMec fluorogenic cleavage;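 active = inhibition above the campaign mean inhibition over all tested compounds plus 3 SD, cut at about 28% in these data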
PERK inh: inhibitors of human PERK kinase | 220,000 tested, 0.17% active | AID 1416 | inhibition, % at 5.6 µM | CHO PERK-DD fusion, SEAP luminescence translation reporter;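 active = inhibition above the mean inhibition of all tested compounds plus 3 SD, set separately per screening campaign, cut at about 2.9% in these data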;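 also: PERK kinase domain activated by AP20187 dimerizer at 100 nM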
eIF4E 4G PPI: eIF4E/eIF4G interaction inhibition in translation initiation | 220,000 tested, 0.37% active | TR-FRET eIF4E-eIF4GI(517-606) binding, 2 h | P63073+Q04637 | AID 782 | inhibition, % at 21.7 µM;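 active = inhibition above about 30%, limit read from the data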
eIF4H FP inh: inhibitors of RNA binding by human eIF4H; Q15056; inhibition, % at 35 µM; 290,000 tested, 0.94% active; eIF4H fluorescence polarization binding assay;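 also: calls also rest on retests at 20 µM and on dose response follow-up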
PABP1 MLLE inh: inhibitors of microRNA-mediated deadenylation, human PABP1 MLLE binding; GST-MLLE / FITC-PAM2 fluorescence polarization; inhibition, % at 20 µM; 360,000 tested, 0.36% active; AID 588489; in the data active = inhibition above about 35%, passing the limit was not always enough
PABP polyA inh: PABP-poly(A) binding inhibition; PABP-poly(A) RNA binding, fluorescence polarization; 290,000 tested, 1% active; inhibition, % at 35 µM;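 also: calls also rest on retests at 20 µM and on dose response follow-up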
Each line names hits and unclear results; the compound was inactive in the other large screens; [ ] = dose if it differs, or a comment. This is a sample that favours compounds with a hit; in the whole collection about 2.4% have one here. Unless noted, no rule for the calls is given here.

Oc1ccc(Cl)cc1C=Nc1ccccc1Br	none
COc1cccc(NC(=O)Nc2ccc(C(C)(C)C)cc2)c1	eIF4E 4G PPI 65.8
CCC(C)(C)NC(=O)Cc1ccccc1OC	none
C[C@H](CO)N1C[C@H](C)[C@H](CN(C)C(=O)Nc2ccccc2F)OCc2cnnn2CCCC1=O	none (no result: M18AAP inhibitor, PERK inh, eIF4E 4G PPI, eIF4H FP inh, PABP polyA inh)
O=c1c2cc(F)ccc2sn1-c1ccc(F)cc1	PABP1 MLLE inh 42.6 (no result: M18AAP inhibitor, PERK inh, eIF4E 4G PPI, eIF4H FP inh, PABP polyA inh)
Cc1ccc(S(=O)(=O)N2CCCC2C(=O)Nn2cnnc2)cc1 (stereo unspecified)	none
Cc1csc(NC(=O)c2c(O)c3cccc4c3n(c2=O)CCC4)n1	none (no result: M18AAP inhibitor, PERK inh, eIF4E 4G PPI, PABP1 MLLE inh)
Cc1ccc(C)n1-c1nccc(-c2ccco2)n1	eIF4H FP inh 54, PABP polyA inh 8.2
COc1ccc(NC(=O)c2cccc(S(=O)(=O)N3CCOCC3)c2)cn1	eIF4H FP inh 73.1, PABP polyA inh 69.8
Cc1ccc(NC(=O)CN2C(=O)N/C(=C/c3cccn3-c3ccc(C(=O)O)cc3)C2=O)cc1	eIF4E 4G PPI 34
COc1cc(C2C3=C(Nc4nc(N)[nH]c(=O)c42)c2ccccc2C3=O)ccc1O (stereo unspecified)	eIF4H FP inh 93.3, PABP polyA inh 73.3
CCCCCC/C=C/c1ccc(OC)c([C@H]2[C@H]3C=CC[C@@H](C)[C@@H]3C(=O)N2Cc2ccccc2)c1	none (no result: M18AAP inhibitor, PERK inh)
CC1=NN(c2ccccc2)C(=O)C1(C)[N+](=O)[O-] (stereo unspecified)	none
COc1ccc(C(=O)COC(=O)c2cnc(C)cn2)c(OC)c1	none (no result: M18AAP inhibitor, PERK inh, eIF4E 4G PPI, eIF4H FP inh, PABP polyA inh)
O=C(Cn1cc2c(n1)CCCCC2)N1CCCCC1	none
Nc1cccc(C2=Nc3cccc4cccc(c34)N2)c1	none
CCC(C)(C(=O)NC1CCCCC1)N(Cc1ccco1)C(=O)Cc1cccs1 (stereo unspecified)	none
Cc1ccc(C)n1-c1cc(S(=O)(=O)N2CCOCC2)ccc1N1CCCC1	eIF4H FP inh 92, PABP polyA inh 106
COc1cc(O)c(C(C)=O)c(OC)c1	none (no result: M18AAP inhibitor, PERK inh, eIF4E 4G PPI, eIF4H FP inh, PABP polyA inh)
COC(=O)c1c(C)nn(-c2ccc(F)c(Cl)c2)c1-c1cc(C)on1	none
CCC1CCCCN1CCCNS(=O)(=O)c1ccc2c(c1)oc(=O)n2C (stereo unspecified)	PABP polyA inh 34.5 (no result: PERK inh, eIF4E 4G PPI)
O=C(Nc1nc2ccccc2[nH]1)c1cccc(F)c1	none (no result: PERK inh, eIF4E 4G PPI)
Cn1nc(C(F)(F)F)cc1-c1ccc(/C=C(\C#N)C(=O)c2ccccc2)s1	PABP polyA inh 19
Cc1ccc(C(=O)N2CCC(C)CC2)cc1C	none
CN1CCN(C(=O)/C(=C/c2cn(S(=O)(=O)N(C)C)c3ccccc23)NC(=O)c2ccccc2F)CC1	none (no result: PERK inh, eIF4E 4G PPI)
CCOc1nc(NC(=O)NS(=O)(=O)c2cccc(Cl)c2)nc(-c2ccccc2)n1	none
Cc1ccccc1NC(=O)CN1C(=O)S/C(=C\c2cccn2-c2cccc(C(=O)O)c2)C1=O	eIF4H FP inh 81, PABP polyA inh 38
CCc1ccc(C(=O)CSC2=C(C#N)C(c3ccco3)C(C(C)=O)=C(C)N2)cc1 (stereo unspecified)	eIF4H FP inh 72 (no result: PABP1 MLLE inh)
Cc1cc(C)c2c(n1)sc1c(N3CCN(CCO)CC3)ncnc12	none
O=C(c1ccco1)N(CCC(c1ccccc1)c1ccco1)Cc1ccco1 (stereo unspecified)	eIF4H FP inh 68
Cc1ccc(NC(=O)CN2C(=O)N/C(=C/c3ccco3)C2=O)cc1	eIF4H FP inh 90, PABP polyA inh 59
CCN(CC)c1ccc(NC(=O)c2ccc(NC(=O)C3CCCO3)cc2)c(C)c1 (stereo unspecified)	M18AAP inhibitor 31.0
CCc1ccc(C2C(C#N)=C(N)C(C#N)(C#N)C3=CCC(C(C)(C)C)CC32)cc1 (stereo unspecified)	eIF4H FP inh 83.8
CN1/C(=C/C(=O)c2ccc(Cl)cc2)Sc2cc3c(cc21)OCO3	M18AAP inhibitor 31.6
Cc1cccc(-n2c(SCC(=O)N3CC(=O)Nc4ccccc43)nc3ccccc3c2=O)c1C	none
Nc1nonc1NN=C1CCCCC1	M18AAP inhibitor 31
O=C(CN1C(=O)/C(=C/c2ccco2)SC1=S)Nc1ccc(O)c(C(=O)O)c1	eIF4H FP inh 81, PABP polyA inh 69 (no result: PERK inh, eIF4E 4G PPI)
Cc1ccc2[nH]c3nc(NN)nnc3c2c1	M18AAP inhibitor 31.2 (no result: PERK inh, eIF4E 4G PPI)
CC(=O)Nc1ccc2nc3ccccc3nc2c1	PABP1 MLLE inh 41.6
CC(C)(C)NC(=O)NC(=O)CN1CCN(c2cccc(Cl)c2)CC1	eIF4E 4G PPI 85
Cc1ccc(S(=O)(=O)Nc2cccc3ncccc23)cc1	none
CCOc1ccc(N2CC(C(=O)Nc3cccc(S(=O)(=O)N4CCCC4)c3)CC2=O)cc1 (stereo unspecified)	none (no result: M18AAP inhibitor, PERK inh, eIF4E 4G PPI, eIF4H FP inh, PABP polyA inh)
Cc1cccc(OCC(=O)N(Cc2cccs2)C2CCS(=O)(=O)C2)c1C (stereo unspecified)	eIF4H FP inh 83
CCC/C(=N/NC(=O)c1csc(C)c1C)c1ccc(Cl)s1	eIF4H FP inh active
CCOC(=O)c1ccc(NC(=O)CCS(=O)(=O)c2ccc(Br)s2)cc1	none
CC1CC(=O)c2c(cc3c(-c4c(O)cc(O)c5c(O)c6c(cc45)OC(C)CC6=O)c(O)cc(O)c3c2O)O1 (stereo unspecified)	eIF4H FP inh 100.2, PABP polyA inh 91.8
COc1cccc(OCCNS(=O)(=O)c2ccccc2[N+](=O)[O-])c1	none (no result: M18AAP inhibitor, PERK inh, eIF4E 4G PPI, eIF4H FP inh, PABP polyA inh)
O=C(O)c1ccccc1C(=O)NCC(O)COCC1CC=CCC1 (stereo unspecified)	none
COC(=O)C(C)NS(=O)(=O)c1ccc(NC(C)=O)cc1 (stereo unspecified)	none
Cc1ccc(N2C(=O)[C@@H]3[C@H](C2=O)C2c4ccccc4C=CN2[C@@H]3C(=O)c2ccco2)cc1 (stereo partly specified)	PABP1 MLLE inh 36.8
COc1ccc(NC(=O)CCS(=O)(=O)c2ccc(Br)s2)cc1	eIF4H FP inh 91.4 (no result: PERK inh, eIF4E 4G PPI)
CCOC(=O)c1c(C)[nH]c(C(=O)OCC(=O)N(CC(C)C)C2CCS(=O)(=O)C2)c1C (stereo unspecified)	none (no result: M18AAP inhibitor, PERK inh, eIF4E 4G PPI, eIF4H FP inh, PABP polyA inh)
Cc1ccc(SC(=O)c2c(C)noc2-c2cc(C)on2)cc1	PABP1 MLLE inh 41.4
COc1cc(C2c3cc4c(cc3OC(NCc3ccccc3)C2C)OCO4)cc(OC)c1OC (stereo unspecified)	none (no result: M18AAP inhibitor, PERK inh, eIF4E 4G PPI, eIF4H FP inh, PABP polyA inh)
CNC(=O)c1ccc(-c2cc(C(F)(F)F)nn2C)s1	none
CC(C)(C)OC(=O)CN1C(=O)NC(Cc2c[nH]c3ccccc23)C1=O (stereo unspecified)	none (no result: PERK inh, eIF4E 4G PPI)
O=S(=O)(/N=C(/Sc1ccccc1)c1ccccc1)c1ccccc1	PABP1 MLLE inh 38
O=C(CN1C(=O)/C(=C/c2ccco2)SC1=S)Nc1ccc(C(=O)O)c(O)c1	M18AAP inhibitor 47, eIF4H FP inh 92, PABP polyA inh 82 (no result: PERK inh, eIF4E 4G PPI)
O=S(=O)(Nc1ccc(NS(=O)(=O)c2ccccc2)c(Cl)c1)c1ccccc1	none (no result: M18AAP inhibitor, PERK inh, eIF4E 4G PPI, eIF4H FP inh, PABP polyA inh)
CSCCC(NS(=O)(=O)c1ccccc1F)C(=O)Nc1cccc(C)n1 (stereo unspecified)	none (no result: PERK inh, eIF4E 4G PPI)
CC(C(=O)N(C)C1CCS(=O)(=O)C1)N1C(=O)/C(=C/c2ccco2)SC1=S (stereo unspecified)	M18AAP inhibitor 31 (no result: PERK inh, eIF4E 4G PPI)
Cc1cc(-c2onc(C)c2C(=O)N/N=C/c2ccccc2)no1	none
Nc1nc2c(c(=O)[nH]1)C(c1ccccc1)C1=C(N2)c2ccccc2C1=O (stereo unspecified)	none
CC(=O)c1ccc(N/N=C2/CCCNC2=O)cc1	PERK inh 4.0
COC(=O)c1cccnc1NC(=S)NNC(=O)c1ccccc1	none
CCCOc1ccc(/C(O)=C2\C(=O)C(=O)N(c3ccccn3)C2c2ccccc2F)cc1C (stereo unspecified)	none (no result: PERK inh, eIF4E 4G PPI)
